We go through 44 compounds from PubChem BioAssay AID652025 (National Center for Advancing Translational Sciences (NCATS), 2013).

Among all 360,000 compounds or so, about 240 (0.067%) were called active. The sample as a whole holds a higher share of actives than the screen did. Unmarked numbers belong to inactive results. Rule as the data show it: active = activation above about 50%; inconclusive = mostly about 30% to 49%; inactive = weaker than that.

This experiment in a line: qHTS of IL-2 Activators. Also: 0% is about no effect. As to conditions: IL-2 activation reporter assay, cell-based qHTS; active compounds read high; in transgenic mouse T cells; stimulated with anti-CD3/CD4/CD28 beads. The text has this:
The adaptive immune response against any infectious agent begins with the activation of an antigen specific T cell. This relatively rare and inert ("naive") T cell undergoes a massive proliferative expansion and differentiation process to generate sufficient number of potent pathogen-specific effector T cells. The effector T cells fight the infection by making cytokines and helping other cells to become fully armed as well. If any naive T cell has antigen receptors (TCRs) that can be activated by self peptides, then a variety of regulatory mechanisms kick in to prevent this cell from performing to its full potential. These processes collectively constitute the phenomenon of immunological tolerance and their failure leads to autoimmunity. One arm of tolerance involves generation of biochemical negative feedback downstream of the TCR (tuning). This is especially relevant to self antigens present in the body over long periods of time (chronic), which form the bulk of our proteome. The negative feedback serves to tune the TCR signaling, such that the ambient antigenic stimulation is nullified intracellularly. Unfortunately, this critical machinery serves as a target for chronic viral, bacterial and parasitic infections (as well as tumors), which can evade a robust immune response, simply by allowing T cells to tune down their signaling to pathogen or malignancy derived antigens. As such, disrupting the tuning in such cases would allow the tolerant T cell to function again and deliver a robust effector response.
If a therapeutic can restore responsiveness to the tuned down T cell, even for a short time, they could combat the pathogen without any additional immunization. To that end, we have developed a sensitive HTS T cell based assay based on IL-2. This assay will be screened against the Molecular Libraries Small Molecule Repository (MLSMR) to find small molecules that could elicit this response.
NIH Chemical Genomics Center [NCGC]
NIH Molecular Libraries Probe Centers Network [MLPCN]
Assay Submitter (PI): Ron Schwartz, NIAID
4 microL (750 cells/well) of unstimulated transgenic mouse T cells (columns 1-3,5-48) are dispensed into Aurora LoBase, black clear-bottom 1536-well assay plates; column 4 receives an identical concentration of transgenic memory T cells as a non-tolerant control. Compounds are then transferred via Kalypsys pin tool equipped with 1536-pin array (10 nL slotted pins, V&P Scientific, San Diego, CA). Following addition of compound and a 60 minute incubation, 1 microL of bead stimulation solution ((0.04 micron Fluospheres (Life technologies, CA) coated with 10ug/ml each anti-CD3 and anti-CD4 (clones 2C11 and GK1.5, BD Biosciences, CA) and mixed with 1ug/ml anti-CD28 (clone PV-1, BD biosciences, CA)). columns 2-48) is added to stimulate the IL-2 response pathway; media is instead added to column 1 as an unstimulated control, while PMA/ionomycin (Sigma Aldrich, MO) is added to column 3 as a control for IL-2 tolerance bypass. The plates are then incubated at 37 degrees C for 18 hours. EGFP and DsRed signal are then detected using an Acumen eX3 Explorer fluorescent plate cytometer. All cells are dispensed in cell media containing EHAA (Quality Biologicals, MD), RPMI (Quality Biologicals, MD), Glutamine (Life Technologies, CA), Penicillin/Streptomycin (Quality Biologicals, MD), 2-ME (Sigma Aldrich, MO) and 10% FBS (Gemini Bioproducts, CA) .
In the case of `CC(C)(C)OC(=O)Nc1ccc([C@@H](NC(=O)OC(C)(C)C)C(=O)OC(C)(C)C)cc1`, the activation was 1.22%.

Turning to `O=c1nc(NO)ccn1C1CCCO1` (centres undefined), the activation is -4.07%. To `Cc1c(NC(=O)CSCc2ccccc2)cccc1C(=O)O` belongs 3.04%. In the case of `CC(C)OC(=O)Cn1nc(C(F)(F)F)c2c1CCCC2` it was 0.525%; in that of `Cc1ccc(CNC(=O)CSc2nnc3c(n2)[nH]c2ccc(F)cc23)cc1`, -0.754%. Consider `CCN(CC(=O)NCCCN1CCOCC1)S(=O)(=O)c1cc(Cl)ccc1Cl`, for which the activation was -0.326%. As for `NC(=O)COc1ccc(C23CC4CC(CC(C4)C2)C3)cc1`, the activation is -3.06%.

Turning to `CC(C)(C)NC(=O)CN1CCC(NC(=O)C23CC4CC(CC(C4)C2)C3)CC1`, the activation was -0.682%. To `O=C(O)C1CCCCC1C(=O)Nc1ccc(Cl)cc1` (centres undefined) belongs -0.998%; to `CCOc1cc(S(=O)(=O)NC2CC(C)(C)NC(C)(C)C2)ccc1F`, 0.923%; to `COc1ccccc1N(CC(=O)Nc1ccccc1C(=O)N1CCCC1)S(C)(=O)=O`, -1.54%. `CCOc1ccc(-n2c(SC(C)C(=O)OC)nc3c(c2=O)SCC3)cc1` (centres undefined): the activation is -0.633%. For the compound `COc1cccc(N2CCN(CC(=O)Nc3ccnn3C3CCCC3)CC2)c1`, the activation was 0.356%.

As to `CCC[C@H]1CCCC/C=C\CCCC(=O)OCCN1C(=O)OC(C)(C)C`, the activation was -3.09%. For `CCOc1ccccc1NC(=O)C12CC3CC(C1)CC(c1ccc(C)cc1)(C3)C2`, the activation was -4.57%.

With `CC1CC(NC(=S)N(C)C)CC(C)(C)C1` (centres undefined), the activation was -1.93%. In the case of `c1csc(CN2CCN(Cc3cccs3)C2c2cccs2)c1` it was 0.339%; in that of `CC1(C(=O)NCc2ccc(F)c(F)c2)Cc2c(-c3ccc4c(c3)OCO4)ccnc2O1` (centres undefined), 0.821%; in that of `CC(=O)c1c(C)[nH]c(C(=O)Nc2cc(S(=O)(=O)N(C)C)ccc2C)c1C`, 0.322%. For `O=c1c(-c2ccc(Cl)cc2)[n+]([O-])c2ccccc2n1OCc1nc2ccccc2[nH]1`, the activation was -0.455%. To `CC(=O)CSc1nnc(CSc2ncccn2)n1C1CCCCC1` belongs 4.89%. To `Cc1ccc(N(Cc2cc(=O)[nH]c3ccccc23)C(=O)CCl)cc1` belongs -4.77%; to `O=C(O)c1ccccc1N=N/C(=N/Nc1cc(S(=O)(=O)O)ccc1O)c1ccccc1`, 0.118%; to `OCCCC1CCCCN1Cc1nc(Cc2ccccc2Cl)no1` (centres undefined), 1.46%. In the case of `CON(C)S(=O)(=O)c1ccc2c(c1)NC(=O)C1CCCN21` (centres undefined) it was -2.38%. Regarding `Cn1cnc(S(=O)(=O)Nc2ccc3c(c2)OCCO3)c1`, the activation was 0.511%.

As for `CC(C)(C)NC(=O)C(c1ccc(Cl)cc1)N(CCO)C(=O)c1snc(C(N)=O)c1N` (centres undefined), the activation was 0.402%. Turning to `Cc1c(C(=O)OCC(=O)N2CCCC2=O)oc2ccccc12`, the activation was -1.29%.

As to `CCOC(=O)N1CCC(N2Cc3cccc(C(=O)Nc4ccc(S(=O)(=O)N(CC)CC)cc4)c3C2=O)CC1`, the activation is -2.11%. Take `CCCc1cc(=O)[nH]c(SCc2cc(=O)oc3c(C)c(C)ccc23)n1`: the activation was -0.327%. To `O=C(CCS(=O)(=O)c1ccc2c(c1)NC(=O)CS2)NCc1ccccc1Cl` belongs -0.54%. On to `Cc1ccc(-n2c(C)nnc2SCC(=O)NC2CC2)cc1`, for which the activation is -1.22%. To `CCCCN=C1C([N+](=O)[O-])=CC=C2C1=NC1(CCCCC1)N2O` belongs -0.493%; to `CCNc1c(NS(=O)(=O)c2ccc(C3CCCCC3)cc2)c(=O)oc2ccccc12`, -0.121%. Take `COC(=O)c1cc2c(ccn2C)n1C`: the activation is -0.203%.

In the case of `CC1CN(C(=S)Nc2cccc(F)c2)CC(C)O1` (centres undefined), the activation was 0.508%. In the case of `CN(C)S(=O)(=O)c1ccc(N2CCCC2)c(C(=O)NCc2ccccc2)c1` it was 0.204%. Take `COc1ccc(N(CC(=O)NC2CCCC2)C(=O)CS(=O)CC(=O)Nc2ccc3c(c2)OCO3)cc1` (centres undefined): the activation is -2.57%.

`CN1CCC(CN)(N2CCN(c3ccccc3)CC2)CC1`: the activation is 0.289%. With `CCN(CC)S(=O)(=O)c1ccc(N2CCN(C)CC2)c(NC(=O)Nc2ccccc2F)c1`, the activation was -1.22%. `O=C1/C(=C/c2cccs2)SC(=S)N1C1CCS(=O)(=O)C1` (centres undefined): the activation was 2.78%.

Regarding `CC(=O)Nc1ccc(CN2CCN(Cc3ccc(F)c(F)c3)C(CCO)C2)cc1` (centres undefined), the activation was -0.804%.

Regarding `CC(=O)N(Cc1cccs1)C1CCOC(C)(C)C1` (centres undefined), the activation is -0.456%. To `O=C(NNc1ccccc1Cl)C(O)(c1cccc(C(F)(F)F)c1)c1cccc(C(F)(F)F)c1` belongs -0.487%.
